Experimental data: paper PMC4336329 (PLoS ONE, 2015)
The whole screen tested about 310,000 compounds, of which about 14,000 (4.5%) showed an effect of 50% or more. The effect is printed as a negative number. The sample as a whole holds a higher share of strong results than the screen did.

Each compound was assayed against human ether-à-go-go-related gene (hERG) potassium channel (human, UniProt Q12809) (assay: primary screen, population patch clamp on CHO cells stably expressing hERG; higher = less effect of the substance).
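Further: peak tail current of the secondary pulse compared with the same well before compound.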

Sequence of human ether-à-go-go-related gene (hERG) potassium channel (Q12809 whole entry, looked up): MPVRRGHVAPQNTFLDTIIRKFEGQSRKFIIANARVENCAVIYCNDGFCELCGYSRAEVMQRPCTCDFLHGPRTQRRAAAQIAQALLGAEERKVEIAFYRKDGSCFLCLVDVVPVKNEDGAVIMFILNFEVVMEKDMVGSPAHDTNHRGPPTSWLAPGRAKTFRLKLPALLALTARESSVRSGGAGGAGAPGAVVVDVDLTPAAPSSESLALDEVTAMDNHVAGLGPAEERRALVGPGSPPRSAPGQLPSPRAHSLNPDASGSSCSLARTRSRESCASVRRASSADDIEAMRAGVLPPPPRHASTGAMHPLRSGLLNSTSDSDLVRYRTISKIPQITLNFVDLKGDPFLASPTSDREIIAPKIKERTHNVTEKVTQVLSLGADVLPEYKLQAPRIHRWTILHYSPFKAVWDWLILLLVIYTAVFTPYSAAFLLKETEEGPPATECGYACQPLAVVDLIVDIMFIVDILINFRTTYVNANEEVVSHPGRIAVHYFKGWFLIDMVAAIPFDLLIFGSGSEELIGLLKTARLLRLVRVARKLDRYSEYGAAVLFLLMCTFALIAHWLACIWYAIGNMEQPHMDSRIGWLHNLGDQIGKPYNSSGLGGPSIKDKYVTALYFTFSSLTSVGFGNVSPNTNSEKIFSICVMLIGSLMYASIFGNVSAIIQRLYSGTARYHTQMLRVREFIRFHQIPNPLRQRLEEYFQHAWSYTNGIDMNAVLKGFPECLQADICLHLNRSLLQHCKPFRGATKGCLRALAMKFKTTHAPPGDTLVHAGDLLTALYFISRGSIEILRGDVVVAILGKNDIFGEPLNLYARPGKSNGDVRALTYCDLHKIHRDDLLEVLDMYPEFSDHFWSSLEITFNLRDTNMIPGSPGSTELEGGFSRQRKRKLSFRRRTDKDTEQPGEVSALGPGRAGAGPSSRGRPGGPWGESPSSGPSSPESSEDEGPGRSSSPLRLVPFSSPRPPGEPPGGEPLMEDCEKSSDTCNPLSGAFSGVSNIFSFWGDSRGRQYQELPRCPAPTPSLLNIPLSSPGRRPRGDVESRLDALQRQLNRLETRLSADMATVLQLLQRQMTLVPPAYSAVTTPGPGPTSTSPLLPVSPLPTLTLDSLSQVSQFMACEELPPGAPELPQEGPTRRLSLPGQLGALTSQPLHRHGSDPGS

SMILES	hERG current change (%, negative = inhibition) at 10uM
CCc1ccccc1NC(=O)CN1CCN(CC(=O)NCc2ccc(Cl)cc2)CC1	-46.6%
Cc1ccc(C(=O)NNC(=O)/C=C\C(=O)O)cc1	6.41%
COc1cccc(NC(=O)Cn2c(CCC(=O)O)ccc2-c2cccs2)c1	12.4%
CC1CCCCN1Cc1c(O)ccc2c(=O)c(-c3ccc(Cl)cc3Cl)coc12 (stereo not shown)	-60.7%
CC(C)(C)c1ccc(NC(=O)N2CCN(c3ccc([N+](=O)[O-])cn3)CC2)cc1	-9.81%
CCOc1cc(-c2nc(C)c(C(C)=O)n2O)ccc1OCC(=O)Nc1ccccc1	-0.49%
CN(C)c1cc(NC(=O)CNC(C)(C)C)c2ccccc2n1.O=C(O)C(=O)O	-24.4%
COc1ccc2c(C)c(CCC(=O)NC3CC3)c(=O)oc2c1C	14.4%
O=C(O)C(=O)O.O=C(c1ccco1)N1CCN(S(=O)(=O)c2ccc([N+](=O)[O-])cc2)CC1	-39.8%
COC(=O)c1ccc(-n2nnnc2SCC(=O)Nc2cc(OC)ccc2OC)cc1	2.37%
C=CCn1c(SCC(N)=O)nnc1-c1ccccc1O	0.103%
C=CCn1c(COc2ccccc2)nnc1SCc1ccc(C#N)cc1	-68.2%
Cc1ccccc1OCC(=O)NCC(C)(C)N1CCOCC1	7.19%
N=c1c2c3c(sc2ncn1Cc1ccco1)CCCCC3	-62%
Cl.O=C(NCCCN1CCOCC1)C(=O)c1c[nH]c2ccccc12	-3.03%
COc1ccc(CNC(=O)c2noc(C(C)C)c2[N+](=O)[O-])cc1	3.4%
CC(c1ccccc1)C1CC(=O)N(Cc2ccco2)C1=O (stereo not shown)	25.9%
Cn1ncc(Br)c1NC(=O)Nc1ccc(OC(F)(F)F)cc1	8.82%
CC(=O)NC12CC3CC(C1)CC(C(=O)Nc1nc4ccc(F)cc4s1)(C3)C2	-56.9%
CN1CCNC(=O)C1CC(=O)NCCC1=CCCCC1 (stereo not shown)	18.2%
Cc1ccc(CNC(=O)C2CC(=O)OC23CCCC3)c(C)c1 (stereo not shown)	-0.109%
COc1cc2nc(N3CCN(C(=O)c4ccco4)CC3)nc(N)c2cc1OC.Cl	-35.9%
COc1ccc(N2CC(C(=O)Nc3ccc4c(c3)OCCO4)CC2=O)cc1 (stereo not shown)	4.94%
O=C(Nc1ccccc1)N1CCCc2ccccc21	-79.2%
COc1ccc(CNc2ccc3c(c2)ncn3-c2ccccc2OC)cc1	-23%
COC(=O)/C(=C\Nc1ccc(Cl)cc1Cl)NC(=O)c1ccccc1	-4.83%
CC1CN(C(=O)COC(=O)c2ccc(Cl)nc2)CC(C)O1 (stereo not shown)	6.41%
Cc1cccc(C(=O)NCC(=O)OCC(=O)N(C)CC(=O)Nc2ccccc2Cl)c1	-40.5%

SMILES	hERG current change (%, negative = inhibition) at 10uM
O=C(N[C@@H](c1ccccc1)[C@@H]1C[C@H]1C(=O)O)OCc1ccccc1	15.1%
CCOc1ccccc1-n1c(SCC(=O)Nc2ccccc2C(=O)O)nc2ccccc2c1=O	8.39%
O=C(NCCO)c1ccc2[nH]c3ccccc3c2c1	9.18%
COc1cc(CNCCSc2nnnn2C)cc(Br)c1OCc1ccccc1.Cl	-56.3%
O=C(NNc1ccc([N+](=O)[O-])cc1)C12CC3CC(CC(C3)C1)C2	19.5%
CN(Cc1cccnc1)Cc1cn[nH]c1-c1ccc(-c2ccccc2)cc1	-56.7%
CCOC(=O)c1cc(C#N)c(N2CCCC2)nc1-c1ccccc1	-7.5%
CCC(=O)N1CCCC(C(=O)c2ccc(-c3ccccc3)cc2)C1 (stereo not shown)	-19%
Clc1ccc(-n2ncc3c(NCc4ccccn4)ncnc32)cc1	4.15%
CCC1CCCCN1C(=S)NCc1ccccc1 (stereo not shown)	-1.29%
CC(C)CN(C(=O)COC(=O)c1cnccn1)c1c(N)n(Cc2ccccc2)c(=O)[nH]c1=O	16.4%
O=C(CCl)Nc1cccc(Oc2ccccc2)c1	-22.4%
NC(=O)c1ccc(NC(=O)CSc2nnc(-c3cccnc3)n2Cc2ccco2)cc1	6.87%
CCOC(=O)C1(CCOc2ccccc2)CCN(Cc2ccc(OC)c(COC)c2)CC1	-80.2%
CSc1cccc(NC(=O)C2CCN(C(=O)c3ccccc3C)CC2)c1	-18.7%
COc1ccc(-n2c(-c3ccccc3)nnc2-c2ccc(Cl)cc2)cc1	4.96%
O=C(COc1ccccc1)Nc1nccs1	-13.5%
COc1cc(NC(=O)c2csc(-c3ccncc3)n2)cc(C(=O)Nc2cccc(C(F)(F)F)c2)c1	-48.7%
CCN(CC)CCN(Cc1cc2cc3c(cc2[nH]c1=O)OCCO3)C(=S)NCC(C)C	-4.96%
CCCCNC(=O)N1CCCC(N(C)CCc2ccc(OC)c(OC)c2)C1 (stereo not shown)	-67.8%
CCN1C(=O)c2ccccc2S(=O)(=O)c2ccc(C(=O)NCC(OC)OC)cc21	6.16%
O=c1[nH]c(CN2CCN(S(=O)(=O)c3ccc(Cl)cc3)CC2)nc2cc(Cl)ccc12	-11.8%
CCN(CC)c1ccc(NC(=S)NCC2CCCO2)cc1 (stereo not shown)	7.83%
Cc1cc(C)c(Nc2cc(S(=O)(=O)[O-])c(N)c3c2C(=O)c2ccccc2C3=O)c(C)c1.[Na+]	12%
COc1ccc(S(=O)(=O)N2CCN(C(=O)COc3ccc(C)c(C)c3)CC2)cc1OC	-37.1%
COCCNC(=O)CCn1nc(-c2ccc(Cl)cc2)ccc1=O	-30.2%
CCN(CC)CC(C)CNC(=O)C1(O)c2ccccc2NC(=O)N1c1ccc(Cl)c(Cl)c1 (stereo not shown)	3.31%
